Where a name gives a salt, the structure may show the parent alone. A number with no mark means an inactive call.
These molecules were tested on Plasmodium falciparum NF54/iGP1_RE9H ulg8 stage V gametocytes (assay: gametocyte viability (luciferase signal relative to DMSO control) (% of DMSO control); higher = less gametocytocidal activity, active = 50 or less). Settings: concentration: 1 µM; exposure time: 72 h.
Experimental: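 Synchronous P. falciparum NF54/iGP1_RE9H ulg8 mature stage V gametocytes (day 12) were exposed to Cayman Epigenetics Screening Library compounds at 10 µM or 1 µM for 72 h at 37 °C. Viability was read as RE9H luciferase bioluminescence, normalised to DMSO plate controls (100%); 50 µM methylene blue was the positive control.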
Molecule `O=C(O)c1ccc(CN2CCC(CN[C@@H]3C[C@H]3c3ccccc3)CC2)cc1` has a gametocyte viability of 86.7. `O=C(NC[C@H](O)CN1CCc2ccccc2C1)c1ccnc(NC2CCC2)c1` was tested, and the gametocyte viability was 80.7. For `CNCCN(C)Cc1c[nH]nc1-c1ccc(O[C@H]2C[C@H](OCCC3CCOCC3)C2)cc1`, the gametocyte viability was 85.5. In the case of `NC(=O)[C@H](CCCN=C(N)CF)NC(=O)c1ccccc1` [F-Amidine (trifluoroacetate salt)], the gametocyte viability is reported as 103. `Cc1[nH]c2ccccc2c1CCNCc1ccc(/C=C/C(=O)NO)cc1` [Panobinostat] showed a gametocyte viability of 60.2. `CCCNNC(=O)c1ccc(CNC(=O)/C=C/c2ccccc2)cc1` [HDAC3 Inhibitor] gave a gametocyte viability of 83.6. `C=C1C(=O)O[C@@H](CCC)[C@@H]1C(=O)O` [Butyrolactone 3] showed a gametocyte viability of 97.4. With `Cn1c(=O)cc(C(=O)Nc2ccc3c(c2)OCCO3)c2ccccc21` the gametocyte viability was 82.8. With `Nc1ccn([C@@H]2O[C@H](CO)[C@@H](O)C2(F)F)c(=O)n1` [Gemcitabine] the gametocyte viability was 91.5. Work on `COc1cc2c(NC3CCN(CC4CCCCC4)CC3)nc(N3CCCN(C(C)C)CC3)nc2cc1OCCCN1CCCCC1` yielded a gametocyte viability of 60.9. With `CN1CCC(=C2c3ccccc3C=Cc3ccccc32)CC1` [Cyproheptadine (hydrochloride hydrate)] the gametocyte viability was 88.2. In the case of `Nc1ccccc1NC(=O)c1cnccn1`, the gametocyte viability is reported as 96.3. Work on `O=C(O)c1ccc(O)c2ncccc12` yielded a gametocyte viability of 90.6. In the case of `CC(C)N(CCCNC(=O)Nc1ccc(C(C)(C)C)cc1)C[C@H]1O[C@@H](n2ccc3c(N)ncnc32)[C@H](O)[C@@H]1O`, the gametocyte viability is reported as 94.6. `Cn1cccc1C(=O)N1CCc2cc(C(=O)NO)ccc2C1` [HDAC6 Inhibitor] was tested, and the gametocyte viability was 87. With `COC(=O)c1ccc2c(c1)nc(NC(=O)c1ccccc1)n2CCCc1ccccc1` the gametocyte viability was 86.9. `O=c1[nH]c(=S)[nH]c(-c2ccccc2)c1Cc1c(O)ccc2ccccc12` [SIRT1/2 Inhibitor IV] gave a gametocyte viability of 84.7. For `Nc1ccccc1NC(=O)c1ccc(CNc2nccc(-c3cccnc3)n2)cc1` [Mocetinostat], the gametocyte viability was 89.7. Molecule `CC(C)(CNC(=O)c1cccc(-c2noc(C(F)(F)F)n2)c1)c1coc(-c2ccccc2)n1` has a gametocyte viability of 90.2. In the case of `CN1CCN(C(=O)CNC2CC2c2ccc(OCc3ccccc3)cc2)CC1` (stereo not given) [RN-1 (hydrochloride)], the gametocyte viability is reported as 89.1.

Same assay, conditions: concentration: 10 µM; exposure time: 72 h
Work on `O=C(O)c1ccc(CN2CCC(CN[C@@H]3C[C@H]3c3ccccc3)CC2)cc1` yielded a gametocyte viability of 88.4. In the case of `O=C(NC[C@H](O)CN1CCc2ccccc2C1)c1ccnc(NC2CCC2)c1`, the gametocyte viability is reported as 79.5. In the case of `CNCCN(C)Cc1c[nH]nc1-c1ccc(O[C@H]2C[C@H](OCCC3CCOCC3)C2)cc1`, the gametocyte viability is reported as 82.4. `NC(=O)[C@H](CCCN=C(N)CF)NC(=O)c1ccccc1` [F-Amidine (trifluoroacetate salt)] showed a gametocyte viability of 95.9. `Cc1[nH]c2ccccc2c1CCNCc1ccc(/C=C/C(=O)NO)cc1` [Panobinostat] gave a gametocyte viability of 61.4. With `CCCNNC(=O)c1ccc(CNC(=O)/C=C/c2ccccc2)cc1` [HDAC3 Inhibitor] the gametocyte viability was 93.8. With `C=C1C(=O)O[C@@H](CCC)[C@@H]1C(=O)O` [Butyrolactone 3] the gametocyte viability was 89.9. `Cn1c(=O)cc(C(=O)Nc2ccc3c(c2)OCCO3)c2ccccc21` gave a gametocyte viability of 86.7. Work on `Nc1ccn([C@@H]2O[C@H](CO)[C@@H](O)C2(F)F)c(=O)n1` [Gemcitabine] yielded a gametocyte viability of 85.8. With `COc1cc2c(NC3CCN(CC4CCCCC4)CC3)nc(N3CCCN(C(C)C)CC3)nc2cc1OCCCN1CCCCC1` the gametocyte viability was 14.7 (active). `CN1CCC(=C2c3ccccc3C=Cc3ccccc32)CC1` [Cyproheptadine (hydrochloride hydrate)] was tested, and the gametocyte viability was 86.6. `Nc1ccccc1NC(=O)c1cnccn1` showed a gametocyte viability of 89.4. With `O=C(O)c1ccc(O)c2ncccc12` the gametocyte viability was 84.3. `CC(C)N(CCCNC(=O)Nc1ccc(C(C)(C)C)cc1)C[C@H]1O[C@@H](n2ccc3c(N)ncnc32)[C@H](O)[C@@H]1O` showed a gametocyte viability of 94.1. Molecule `Cn1cccc1C(=O)N1CCc2cc(C(=O)NO)ccc2C1` [HDAC6 Inhibitor] has a gametocyte viability of 91.2. With `COC(=O)c1ccc2c(c1)nc(NC(=O)c1ccccc1)n2CCCc1ccccc1` the gametocyte viability was 54.7. In the case of `O=c1[nH]c(=S)[nH]c(-c2ccccc2)c1Cc1c(O)ccc2ccccc12` [SIRT1/2 Inhibitor IV], the gametocyte viability is reported as 87.5. For `Nc1ccccc1NC(=O)c1ccc(CNc2nccc(-c3cccnc3)n2)cc1` [Mocetinostat], the gametocyte viability was 88.2. In the case of `CC(C)(CNC(=O)c1cccc(-c2noc(C(F)(F)F)n2)c1)c1coc(-c2ccccc2)n1`, the gametocyte viability is reported as 83.2. With `CN1CCN(C(=O)CNC2CC2c2ccc(OCc3ccccc3)cc2)CC1` (stereo not given) [RN-1 (hydrochloride)] the gametocyte viability was 72.8.

— the supplement of paper PMC12297408
